The record followed here is PubChem BioAssay (EPA / NIEHS).

Assay [1] in a line: CCTE_Shafer_MEA_acute_per_network_burst_spike_number_mean: CCTE's Neural Acute Assay for Average Number of Spikes in a Network Burst, Shafer Lab (AID 2284019).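 On AC50: curve fitted for loss of signal so actives reduce spikes per network burst.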 The gist of the method: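 Rat primary cortical neurons on 48-well MEA at DIV 13 or 15, 37 C; compounds 0.03-40 uM, at least three wells each. 40-min baseline then 40-min exposure recording; percent change in mean spikes per network burst.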

A short description of assay [2]: CCTE_Shafer_MEA_acute_per_network_burst_spike_number_std: CCTE's Neural Acute Assay for Standard Deviation of Number of Spikes in a Network Burst, Shafer Lab (AID 2284020).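 Further: fitted for decrease in spike-number SD versus DMSO so actives lower it.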 The gist of the method: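 Rat primary cortical neurons on 48-well MEA (16 electrodes/well), treated DIV 13 or 15 at 0.03-40 uM, ≥3 wells per compound. 40 min recordings at 37 C before and after dosing; value is percent change in network-burst spike-number SD, negative direction vs DMSO.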

Assay [3] is described as follows: CCTE_Shafer_MEA_acute_per_network_burst_electrodes_number_mean: CCTE's Neural Acute Assay for Mean Number of Electrodes in a Network Burst, Shafer Lab (AID 2284021).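 Further: curves fitted for decreases only so hits reduce electrodes per burst.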 The gist of the method: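 Rat primary cortical neurons on 48-well MEAs, DIV 13 or 15, were treated at 0.03-40 uM. Spikes were detected at 8x rms noise and recorded at 37 C. The mean electrodes per network burst in a 40 min exposure recording was expressed as percent change from a 40 min baseline.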

A short description of assay [4]: CCTE_Shafer_MEA_acute_network_burst_percentage: CCTE's Neural Acute Assay for Percentage of Network Bursts, Shafer Lab (AID 2284022).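 Further: curves fitted for loss so actives lower network burst percentage.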 The gist of the method: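 Rat primary cortical neuron networks on 48-well MEA plates, DIV 13 or 15, treated acutely with compound (0.03-40 uM, at least three wells). Percent of spikes within network bursts compared between 40-min recordings before and during exposure at 37 C, expressed as percent change.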

Assay [5] in a line: CCTE_Shafer_MEA_acute_cross_correlation_area: CCTE's Neural Acute Assay for Area of Cross Correlation, Shafer Lab (AID 2284024).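 Further: curves fitted for loss of cross-correlation area so actives lower synchrony.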 The gist of the method:
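Rat primary cortical neurons on 48-well MEA, DIV 13 or 15; compounds 0.03-40 uM. Baseline and post-exposure 40 min recordings at 37 C; percent change in area under pooled inter-electrode cross-correlation near zero lag, relative to DMSO.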

Assay [6] in a line: CCTE_Shafer_MEA_acute_cross_correlation_HWHM: CCTE's Neural Acute Assay for Cross Correlation at Half Width at Half Maximum, Shafer Lab (AID 2284026).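 Further: hits are a decrease in cross-correlogram half width relative to DMSO.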 The gist of the method: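 Rat primary cortical neurons on 48-well MEA plates; 40-min baseline and 40-min post-exposure recordings at 37 C on DIV 13 or 15, compounds 0.03-40 uM. Spikes detected at 8x rms noise; percent change in cross-correlogram HWHM per well vs baseline.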

The nature of assay [7]: CCTE_Shafer_MEA_acute_synchrony_index: CCTE's Neural Acute Assay for Synchrony, Shafer Lab (AID 2284027).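 Further: fitted for loss of signal so actives lower synchrony relative to DMSO.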 The gist of the method:
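Readout is percent change in the unitless network synchrony index (0 low, 1 high) between a 40-min baseline and a 40-min recording in compound. Cultures were primary rat cortical neurons on MEAs, treated at 0.03-40 uM on DIV 13 or 15.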

For assay [8], the target named is Estrogen receptor (Homo sapiens) (UniProt P03372). The experiment in a line: CCTE_Deisenroth_AIME_384WELL_LUC_Active: CCTE's 384-well Estrogen Receptor Transactivation Assay with AIME metabolic competence (ERTA luciferase; metabolism positive), Deisenroth Lab (AID 2284030; active means hit-call score of the fitted dose curve at least 0.9, where 1 is the maximum). The gist of the method: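 Chemicals (10-point, 0.002-200 uM) were first incubated 2 hours with alginate-immobilized induced male Sprague Dawley rat liver S9. The conditioned medium was then applied to VM7Luc4E2 cells for 24 hours, with ER luciferase induction read by luminescence relative to 17beta-estradiol.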
Estrogen receptor (Homo sapiens), sequence (P03372 whole entry, looked up): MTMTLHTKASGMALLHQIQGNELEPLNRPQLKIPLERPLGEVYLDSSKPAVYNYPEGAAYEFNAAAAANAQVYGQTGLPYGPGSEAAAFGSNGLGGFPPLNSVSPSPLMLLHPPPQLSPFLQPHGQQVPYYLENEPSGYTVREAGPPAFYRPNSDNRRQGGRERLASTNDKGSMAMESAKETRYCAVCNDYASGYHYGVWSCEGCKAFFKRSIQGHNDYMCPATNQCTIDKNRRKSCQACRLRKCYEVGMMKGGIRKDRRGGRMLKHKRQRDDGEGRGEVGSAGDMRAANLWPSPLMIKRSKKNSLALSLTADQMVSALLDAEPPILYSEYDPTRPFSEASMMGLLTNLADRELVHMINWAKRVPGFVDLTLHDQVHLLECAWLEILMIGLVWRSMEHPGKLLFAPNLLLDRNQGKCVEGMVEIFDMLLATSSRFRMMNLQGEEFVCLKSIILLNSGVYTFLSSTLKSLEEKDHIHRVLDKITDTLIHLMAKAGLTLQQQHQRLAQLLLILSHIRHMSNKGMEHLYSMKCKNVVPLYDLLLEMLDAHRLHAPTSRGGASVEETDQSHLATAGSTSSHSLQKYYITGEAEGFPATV

The nature of assay [9]: CCTE_Deisenroth_AIME_384WELL_CTox_Active: Cytotoxicity Assessment (CTOX) in CCTE's 384-well Estrogen Receptor Transactivation Assay with AIME metabolic competence (metabolism positive), Deisenroth Lab (AID 2284037; active means hit-call score of the fitted dose curve at least 0.9, where 1 is the maximum;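 further: chemicals first conditioned 2 h by alginate-bound induced rat liver S9 before cells; activity means signal loss indicating cell death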). The gist of the method: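 Chemicals pre-incubated 2 hours with alginate-immobilised phenobarbital/beta-naphthoflavone-induced male Sprague Dawley rat liver S9, then conditioned medium applied 24 hour to VM7Luc4E2 cells. Viability by fluorogenic protease substrate; 10-point series 0.002 - 200 uM.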

The target in assay [10] is Estrogen receptor (Homo sapiens) (UniProt P03372). The experiment in a line: CCTE_Deisenroth_AIME_384WELL_LUC_Inactive: CCTE's 384-well Estrogen Receptor Transactivation Assay without AIME metabolic competence (ERTA luciferase; metabolism negative), Deisenroth Lab (AID 2284038; active means hit-call score of the fitted dose curve at least 0.9, where 1 is the maximum;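 further: hits raise estrogen receptor luciferase signal so potencies reflect agonists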). The gist of the method: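 Metabolism-negative mode: chemicals (10-point, 0.002–200 uM) held 2 h with alginate-water microspheres, then conditioned medium applied to VM7Luc4E2 cells for 24 h. Luciferase induction referenced to 17beta-estradiol.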

Assay [11] shares this target. In words: CCTE_Deisenroth_AIME_384WELL_LUC_Shift: CCTE's 384-well Estrogen Receptor Transactivation Assay with AIME metabolic competence data shift (ERTA luciferase; difference in metabolism positive and negative), Deisenroth Lab (AID 2284041).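 Further: shift is response with S9 minus without S9 so positive means metabolism raised ER signal.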 The gist of the method: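 Chemicals (0.002–200 uM, 10 points) pre-incubated 2 h with alginate-encapsulated induced male Sprague Dawley rat liver S9 or S9-free, then medium applied 24 h to VM7Luc4E2 cells; luciferase. Endpoint is per-concentration difference, S9-positive minus negative.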

The nature of assay [12]: CCTE_Shafer_MEA_dev_firing_rate_mean: CCTE's Neural Network Formation Assay for Mean Firing Rate, Shafer Lab (AID 2284031). The gist of the method: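 Rat primary cortical neurons were seeded on multielectrode arrays and treated from plating through day 12, with redosing at each feed. Spontaneous spiking was recorded four times; mean firing rate AUC was fitted downward against DMSO.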

A short description of assay [13]: CCTE_Shafer_MEA_dev_per_burst_spike_percent: CCTE's Neural Network Formation Assay for Percent of Spikes in a Burst, Shafer Lab (AID 2284032).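 On AC50: fitted as a decrease in burst spike percentage below DMSO baseline.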 The gist of the method:
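Rat primary cortical neurons on 16-electrode MEA wells, dosed from plating day 0 for 12 days with renewal on DIV 5 and 9; spikes-in-bursts percentage averaged over bursting electrodes, collapsed as AUC across days 5, 7, 9, 12; loss direction versus DMSO.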

Assay [14] can be described thus: CCTE_Shafer_MEA_dev_active_electrodes_number: CCTE's Neural Network Formation Assay for Number of Active Electrodes, Shafer Lab (AID 2284040; active means hit-call score of the fitted dose curve at least 0.9, where 1 is the maximum;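 on AC50: potency for loss of active electrodes versus DMSO so lower counts are hits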). The gist of the method: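 Primary rat cortical neurons on 16-electrode MEA wells, exposed from day 0 through day 12 with compound renewed at DIV 5 and 9 feeds. Active electrodes (mean firing ≥5 spikes/min) counted at DIV 5, 7, 9, 12; trapezoidal AUC across days, loss-of-signal versus DMSO.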

Assay [15] is described as follows: CCTE_Shafer_MEA_dev_bursting_electrodes_number: CCTE's Neural Network Formation Assay for Number of Bursting Electrodes, Shafer Lab (AID 2284043; active means hit-call score of the fitted dose curve at least 0.9, where 1 is the maximum;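 on AC50: potency is for loss of bursting electrodes relative to DMSO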). The gist of the method:
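Primary rat cortical neurons plated on 16-electrode MEA wells, exposed from day 0 with compound renewed at DIV 5 and 9. Electrodes bursting ≥1 burst per 2 min counted on days 5, 7, 9 and 12; trapezoidal AUC across days, fitted for loss versus DMSO.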

A short description of assay [16]: CCTE_Deisenroth_AIME_384WELL_CTox_Inactive: Cytotoxicity Assessment (CTOX) in CCTE's 384-well Estrogen Receptor Transactivation Assay without AIME metabolic competence (metabolism negative), Deisenroth Lab (AID 2284039; active means hit-call score of the fitted dose curve at least 0.9, where 1 is the maximum;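 further: cell viability via live-cell protease substrate cleaved to fluorescent probe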). The gist of the method: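 VM7Luc4E2 human breast cells received conditioned medium from a 2 h incubation of chemical with alginate-water microspheres (no S9), then were exposed 24 h. Viability was read as protease-substrate cleavage to a fluorescent probe; loss of signal was fitted bidirectionally over 0.002–200 uM.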

Molecules are shown by their SMILES. Records with an inconclusive call do not appear. Calls of active or inactive are those of the source. How the source made its calls, unless noted: active means hit-call score of the fitted dose curve at least 0.9, where 1 is the maximum; inactive means score below 0.9.

What is called AC50 is the midpoint of the concentration-response curve, whichever way the signal moves. On to `Cc1ccc(N=CN(C)C=Nc2ccc(C)cc2C)c(C)c1`, for which the AC50 was 0.427 µM (active) in assay [1], 4.1 µM (active) in assay [2] and 20 µM (active) in assay [4]. Also, the molecule was classed as inactive in assay [3], in [5], in [6], in assay [7], in [8] and in assay [9]. Further, the molecule was called inactive in [10] and in assay [11].

On to `CC1(C)C(C(=O)OC(C#N)c2cccc(Oc3ccccc3)c2)C1(C)C` (configuration not stated), for which the AC50 in assay [1] is 0.0749 µM (active); in assay [3], 0.12 µM (active); in assay [4], 1.54 µM (active); in assay [5], 0.645 µM (active); in assay [6] it was 28.6 µM (active); in assay [7] it was 1.03 µM (active). For the same molecule, the results for the AC50 in assay [13], in assay [14] and in [15] were 12.6 µM (active), 19 µM (active) and 15.4 µM (active), respectively. For the same molecule, the molecule was classed as inactive in [2] and in [12].

`CCCC(=NOCC)C1=C(O)CC(CC(C)SCC)CC1=O` (configuration not stated): the AC50 in assay [1] is 20.1 µM (active); in assay [2], 25.4 µM (active); in assay [6], 30.7 µM (active); in assay [7], 28.2 µM (active). Besides, the molecule was classed as inactive in assay [3], in assay [4], in [5], in assay [8], in assay [10] and in assay [16]. Further, the outcome in assay [11] was inactive.

On to `Nc1c(Cl)c(F)nc(OCC(=O)O)c1Cl`, for which the result in assay [1], in assay [2], in assay [3], in [4], in assay [5] and in assay [6] was inactive. The molecule was classed as inactive in [7].

In the case of `N#CN=C1SCCN1Cc1ccc(Cl)nc1`, the result in assay [1], in assay [2], in assay [3], in assay [5], in [6] and in assay [7] was inactive. The call in [12], in assay [13], in [14] and in [15] was inactive. Also, the AC50 in assay [4] is 4.76 µM (active).

As to `CC1(C)CCC(=Cc2ccc(Cl)cc2)C1(O)Cn1cncn1` (configuration not stated), the molecule was called inactive in assay [1], in assay [2], in assay [3], in [4], in [5] and in assay [6]. Further, in assay [7], the result was inactive.

With `CC(C)=CC1C(C(=O)OCc2coc(Cc3ccccc3)c2)C1(C)C` (configuration not stated), the outcome in [1], in assay [4], in [5], in [6], in assay [8] and in [12] was inactive. The outcome in assay [13], in [9], in assay [10], in assay [16], in assay [14] and in assay [15] was inactive. Also, the AC50 in assay [2] is 20 µM (active); in assay [3], 8.62 µM (active); in [7] it was 20 µM (active).

With `Cc1nc(N(C)C)nc(OC(=O)N(C)C)c1C`, the molecule was classed as inactive in [1], in assay [2], in assay [3], in assay [4], in [5] and in assay [6]. Moreover, in [7], the AC50 was 20 µM (active).

Take `Clc1nc(Cl)nc(Nc2ccccc2Cl)n1`: the molecule was called inactive in assay [1], in assay [2], in [3], in assay [4], in assay [5] and in [6]. The call in [7] was inactive.
